Results from PubChem BioAssay AID1645882 (National Center for Advancing Translational Sciences (NCATS), 2021).
Out of some 16,000 compounds screened, about 120 (0.75%) were called active. Inconclusive results (about 4%) are left out. The call rests on the fitted dose curve; in most records, active means well fitted inhibition curve with a large enough effect; inconclusive means small, poorly fitted or top-dose-only effect; inactive means no such curve, though single readings can be large or run the other way. Only a selection was taken, and actives are over-represented in it overall. Some compounds were tested as several samples or in several runs, with calls that do not always agree.

These compounds were tested against Rap guanine nucleotide exchange factor 3 (Homo sapiens) (UniProt O95398) (assay: Validation qHTS for antagonist of cAMP-regulated guanine nucleotide exchange factor 3 (EPAC1)). Conditions: EPAC1 Rap1B-BODIPY-GDP exchange, fluorescence; series mostly up to 150 µM; activity change, negative = inhibition: at the top concentration.
Sequence of Rap guanine nucleotide exchange factor 3 (Homo sapiens) (O95398 whole entry, looked up): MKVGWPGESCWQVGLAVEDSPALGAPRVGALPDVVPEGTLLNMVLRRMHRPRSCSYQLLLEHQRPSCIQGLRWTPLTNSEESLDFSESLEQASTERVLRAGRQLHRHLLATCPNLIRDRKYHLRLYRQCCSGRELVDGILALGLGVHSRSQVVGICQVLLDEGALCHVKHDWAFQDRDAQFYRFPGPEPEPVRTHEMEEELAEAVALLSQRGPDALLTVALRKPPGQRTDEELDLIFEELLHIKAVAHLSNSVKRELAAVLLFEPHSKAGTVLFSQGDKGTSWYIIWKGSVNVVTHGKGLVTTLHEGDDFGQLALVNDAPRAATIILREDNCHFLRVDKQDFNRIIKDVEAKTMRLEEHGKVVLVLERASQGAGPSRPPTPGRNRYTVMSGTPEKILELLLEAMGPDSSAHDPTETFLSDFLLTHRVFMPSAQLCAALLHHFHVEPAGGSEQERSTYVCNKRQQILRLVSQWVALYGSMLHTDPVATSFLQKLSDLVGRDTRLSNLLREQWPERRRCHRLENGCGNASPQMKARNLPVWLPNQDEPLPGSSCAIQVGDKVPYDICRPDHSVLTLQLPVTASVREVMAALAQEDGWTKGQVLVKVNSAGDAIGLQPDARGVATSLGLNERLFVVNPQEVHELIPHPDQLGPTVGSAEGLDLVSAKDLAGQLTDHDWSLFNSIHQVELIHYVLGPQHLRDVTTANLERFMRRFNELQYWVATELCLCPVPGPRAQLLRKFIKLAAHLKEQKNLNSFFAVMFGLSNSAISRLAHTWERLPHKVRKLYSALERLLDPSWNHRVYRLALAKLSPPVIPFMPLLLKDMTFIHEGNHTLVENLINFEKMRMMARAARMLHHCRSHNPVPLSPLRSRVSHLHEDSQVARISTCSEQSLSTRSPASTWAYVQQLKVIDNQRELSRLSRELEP
Description: Assay Provider (PI): Xiaodong Cheng Ph.D.
The University of Texas Medical Branch, […], TX
In multi-cellular eukaryotic organisms, the effects of cAMP are transduced by two ubiquitously-expressed intracellular cAMP receptors, the classic protein kinase A/cAMP-dependent protein kinase (PKA/cAPK) and the more recently discovered exchange protein directly activated by cAMP/cAMP-regulated guanine nucleotide exchange factor (EPAC/cAMP-GEF). Both PKA and EPAC are ubiquitously expressed in all tissues, and an increase in intracellular cAMP levels will lead to the activation of both PKA and EPAC. Therefore, careful dissections of the individual role and relative contribution of EPAC and PKA within the overall cAMP signaling in various model systems are critical for further elucidating the mechanism of cAMP signaling. To date no EPAC-specific antagonists and agonist, as well as isoform-specific agonists have been reported, and developing EPAC-specific pharmacological probes to determine the physiological functions that EPAC play in the overall cAMP-mediated signaling remains a major challenge within the research field. Furthermore, identified regulators of EPAC may lead to new mechanism-based therapeutic strategies specifically targeting the EPAC / cAMP-signaling components as EPAC has been implicated to play important roles in major human pathological conditions such as diabetes, heart disease, and cancer.
This qHTS will be used to screen the Molecular Libraries Small Molecule Repository (MLSMR) as a concentration-titration series using the NCGC unique quantitative screening (qHTS) platform to find activators for EPAC1. In addition, this assay will also be used as a counterscreen for the EPAC2 qHTS. This fluorescent based assay is developed and validated for EPAC1 that measures exchange using EPAC effector Rap1 complex with BODIPY-GDP, a GDP analog with a tethered fluorophores. Activators are identified by monitoring the change in fluorescence signal as the exchanged free BODIPY-GDP has a reduced fluorescence compared to Rap1-bound BODIPY-GDP. Increase in signal (activation) is the desired outcome for the EPAC1 agonist while no activity in this assay is desired for the EPAC2 agonist counterscreen.
[1] de Rooij, J., Zwartkruis, F. J., Verheijen, M. H., Cool, R. H., Nijman, S. M., Wittinghofer, A., and Bos, J.L. (1998) Nature 396, 474-477.
Briefly, three uL of reagents (100 nM EPAC1, 250 nM RAP1B-BODIPY-GDP, 50 uM GDP) were dispensed into a 1536-well Greiner black solid-bottom medium binding assay plate. Controls and test compounds (23 nL) were transferred to the plate via a Kalypsys pin tool equipped with a 1536-pin array. The plates were centrifuged at 1,000 rpm for 15 seconds followed by 5 minute incubation at room temperature. The assay plates were read at 5 minute intervals for 30 minutes in the ViewLux plate reader using 480nm excitation and 540nm emission filters. The results were normalized to the […] positive control ATA and DMSO.
Further: nearly all actives have a fitted effect of over 75% in size.
Potency means the concentration at half of the fitted maximal effect.

| Structure (SMILES) | activity change, negative = inhibition | Potency |
| --- | --- | --- |
| CC(C)C[C@H]1C(=O)N2CCC[C@H]2[C@]2(O)O[C@](NC(=O)[C@@H]3C[C@@H]4c5cccc6[nH]cc(c56)C[C@H]4N(C)C3)(C(C)C)C(=O)N12 | 16.7% (inactive) | – |
| O=C1C(Cl)=C(Cl)C(=O)C(Cl)=C1Cl | – | 39.8 µM (active) |
| O=c1ccc2cc(OC3OC(CO)C(O)C(O)C3O)c(O)cc2o1 (stereo not given) | 4.95% (inactive) | – |
| N#CN | 7.44% (inactive) | – |
| Oc1cc2c(cc1O)[C@H]1c3ccccc3CN[C@H]1CC2 | – | inactive |
| C[N+](C)(C)CCOC(=O)C(O)(c1ccccc1)c1ccccc1 | 9% (inactive) | – |
| CC(C)CCCC1(C)C=Cc2c(O)c3c(c(CCC(C)C)c2O1)OC12C(CC4CC1C(C)(C)OC2(CCC(C)C(=O)O)C4O)C3=O (stereo not given) | – | 70.8 µM (active) |
| O=[N+]([O-])c1cc(O)c(O)c([N+](=O)[O-])c1 | – | 79.4 µM (active) and inactive |
| O=S(=O)(O)C(F)(F)C(F)(F)C(F)(F)C(F)(F)C(F)(F)C(F)(F)C(F)(F)C(F)(F)F | – | 35.5 µM (active) |
| O=[N+]([O-])c1cc(I)c(O)c(I)c1 | 21.3% (inactive) | – |
| O=C1CC[C@@]2(O)C3Cc4ccc(O)c5c4C2(CCN3CC2CC2)[C@H]1O5 (stereo not given in full) | 2.27% [at 75.8 µM] (inactive) | – |
| CC(C)C1C(=O)N2CCC[C@H]2[C@]2(O)O[C@](NC(=O)[C@@H]3C=C4c5cccc6[nH]cc(c56)C[C@H]4N(C)C3)(C(C)C)C(=O)N12 (stereo not given in full) | 37.4% (inactive) | – |
| CCOCN(C(=O)CCl)c1c(C)cccc1CC | 14.4% (inactive) | – |
| CC(C)=CCCC1(C)C=Cc2c(O)c3c(c(CC=C(C)C)c2O1)OC12C(=CC4CC1C(C)(C)OC2(C/C=C(/C)C(=O)O)C4O)C3=O (stereo not given) | – | 63.1 µM (active) |
| CC(Cc1ccc2c(c1)OCO2)NO (stereo not given) | 6.99% [at 320 µM] (inactive) | – |
| COC(=O)/C(C)=C\CC12OC(C)(C)C3CC(C=C4C(=O)c5c(OC)c6c(c(CC=C(C)C)c5OC431)OC(C)(CCC=C(C)C)C=C6)C2=O (stereo not given) | 5.89% (inactive) | – |
| O=C(Oc1ccccc1)N1CCC2(CC1)CCN(C(c1ccccc1)c1ccccc1)CC2 | 26.6% (inactive) | – |
| CCc1cccc(C)c1N(C(=O)CCl)C(C)COC (stereo not given) | 1.24% (inactive) | – |
| CN(C)CCc1c[nH]c2cccc(O)c12 | 41% [at 320 µM] (inactive) | – |
| O[C@@H]1CCCC[C@@H]1N1CCC(c2ccccc2)CC1 | 6.71% (inactive) | – |

| Structure (SMILES) | activity change, negative = inhibition | Potency |
| --- | --- | --- |
| Cn1cccc1-c1cccnc1 | 38% (inactive) | – |
| CC[C@]1(O)CC(O[C@@H]2CC(N(C)C)C(O)C(C)O2)c2c(cc3c(c2O)C(=O)c2c(O)cccc2C3=O)C1C(=O)OC (stereo not given in full) | 2.61% (inactive) | – |
| CNc1ccccc1C(=O)O | 17.1% (inactive) | – |
| NC(=O)[C@H](Cc1ccccc1)NC(=O)[C@H](Cc1c[nH]c2ccccc12)NC(=O)[C@@H]1CCCN1C(=O)[C@@H](N)Cc1ccc(O)cc1 | 5.24% [at 15.3 µM] (inactive) | – |
| CC(=O)OC1CC(OC(C)=O)[C@]2(C)C(CC(OC(C)=O)[C@]3(C)C2CC[C@@]2(C)C(c4ccoc4)C[C@H]4O[C@]432)C1(C)C (stereo not given in full) | 7.6% (inactive) | – |
| CCOC(=O)[C@]12Cc3cc(OC)ccc3[C@H]1N(Cc1ccccc1)C(=O)c1cc(F)c(F)cc12 | -17% (inactive) | – |
| O=[N+]([O-])c1ccc(O)c([N+](=O)[O-])c1 | 5.37% (inactive) | – |
| O=C1C(I)=CC(=C(c2cc(I)c(O)c(I)c2)c2ccccc2C(=O)O)C=C1I | – | 39.8 µM (active) |
| N#CC(C#N)=Cc1ccc(O)c(O)c1 | – | inactive |
| N#C/C(=C\c1ccc(O)c(O)c1)C(N)=S | – | 89.1 µM (active) |
| CC(C)=CCCC1(C)C=Cc2c(O)c3c(c(CC=C(C)C)c2O1)OC12C(=CC4CC1C(C)(C)OC2(C/C=C(/C)C(=O)O)C4=O)C3=O (stereo not given) | – | 50.1 µM (active) |
| CC(CC(C#N)(c1ccccc1)c1ccccc1)N(C)C (stereo not given) | 12.7% [at 320 µM] (inactive) | – |
| COP(=S)(OC)Oc1ccc(S(N)(=O)=O)cc1 | 19.3% (inactive) | – |
| ClCCN(CCCl)/C(=C\c1ccccc1)c1ccnc2ccccc12 | 23.4% (inactive) | – |
| CC(=O)Oc1c2c(c(CC=C(C)C)c3c1C(=O)C1=CC4CC5C(C)(C)OC(C/C=C(\C)C(=O)O)(C4=O)[C@]15O3)OC(C)(CCC=C(C)C)C=C2 (stereo not given in full) | – | 44.7 µM (active) |
| Nc1ccccc1C(=O)O | 10.3% (inactive) | – |
| Cl.Cl.Cl.Cl.Cl.Cl.N.N.N.N.NNNNN.NNNNN.O.O.[Ru].[Ru].[Ru] | – | 89.1 µM (active) |
| O=c1oc2ccccc2c(O)c1C(CC(O)c1ccc(-c2ccc(Br)cc2)cc1)c1ccccc1 (stereo not given) | – | 100 µM (active) |
| CN[C@H]1C[C@@H](N)[C@H](O)[C@@H](O[C@@H]2O[C@H](CO)[C@H](O)[C@@H]3OC4(O[C@H]23)O[C@H](C(N)CO)[C@H](O)[C@H](O)[C@H]4O)[C@@H]1O (stereo not given in full) | – | inactive |
| CCOC(=O)C1(c2ccccc2)CCCN(C)CC1 (stereo not given) | 17.5% (inactive) | – |

| Structure (SMILES) | activity change, negative = inhibition | Potency |
| --- | --- | --- |
| O=C1OC(c2ccc(O)c(S(=O)(=O)O)c2)(c2ccc(O)c(S(=O)(=O)O)c2)c2c(Br)c(Br)c(Br)c(Br)c21 | – | 14.1 µM (active) |
| CN(C)C1C(=O)C(C(N)=O)=C(O)[C@@]2(O)C(=O)C3=C(O)c4c(O)cccc4[C@](C)(O)C3C(O)C12 (stereo not given in full) | 2.85% (inactive) | – |
| CN(CCC(N)CC(=O)NC1C=CC(n2ccc(N)nc2=O)OC1C(=O)O)C(=N)N (stereo not given) | -1.03% (inactive) | – |
| N#C/C(=C/c1ccc(O)c(O)c1)C(N)=S | 2.58% [at 75.8 µM] (inactive) | – |
| O=S(=O)(O)c1cc(O)ccc1O | 16.6% [at 75.8 µM] (inactive) | – |
| CCC(=O)O[C@H]1[C@@H](N2CCCCC2)C[C@H]2[C@@H]3CC[C@H]4C[C@H](OC(C)=O)[C@@H](N5CCCCC5)C[C@]4(C)[C@H]3CC[C@@]21C | 13.2% (inactive) | – |
| O=CN1CC2CC(C1)c1cccc(=O)n1C2 (stereo not given) | 18.2% (inactive) | – |
| CC(=O)O.CC(=O)O.[Cd] | -7.38% (inactive) | – |
| O=c1oc2ccccc2c(O)c1C(c1ccccc1O)c1c(O)c2ccccc2oc1=O | 22% (inactive) | – |
| CC1Cc2ccccc2CN1 (stereo not given) | 13.3% (inactive) | – |
| O=[N+]([O-])c1ccc(F)c([N+](=O)[O-])c1 | 2.44% (inactive) | – |
| C[C@@]12CCC(O)C[C@H]1CCC1C2CC[C@]2(C)C(=O)CCC12 (stereo not given in full) | 17.4% (inactive) | – |
| O=S(=O)(O)C(F)(F)C(F)(F)C(F)(F)C(F)(F)F | 30.7% [at 320 µM] (inactive) | – |
| CC(C)(C)c1cc(O)ccc1O | – | inactive |
| CCC(C)C(=O)c1c(O)c(C)c2oc3c(C)c(O)c(C(=O)C(C)CC)c(O)c3c2c1O (stereo not given) | -18% (inactive) | – |
| COc1cc(CC(C)N)cc(OC)c1OC (stereo not given) | 14.5% [at 320 µM] (inactive) | – |
| O=c1oc2ccccc2c(O)c1Cc1c(O)c2ccccc2oc1=O | – | inactive |
| O=C(N[C@H]1N=C(c2ccccc2F)c2cccc3c2N(CC3)C1=O)c1cc2ccccc2[nH]1 | -25% (inactive) | – |
| COc1cc2c(cc1OC)[C@@H]1C(=O)c3ccc4oc(C(C)C)cc4c3OC1CO2 (stereo not given in full) | 3.72% (inactive) | – |
| COc1c2c(c(CC=C(C)C)c3oc(=O)c(-c4ccc(O)cc4)c(O)c13)OC(C)(C)C=C2 | -16.9% (inactive) | – |
